Compounds without any hit were thinned out: in the full panel of roughly 79,000, 15% have a hit. Calls of active or inactive are those of the source. Cut-off read from the data, not from the text of the source: active = growth inhibition above about 70%; inactive = the rest.
Legend:
[1] = NCI Yeast Anticancer Drug Screen. Data for the rad52 strain (AID 147);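 note: 0% = growth of vehicle-treated control cultures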; settings: S. cerevisiae rad52 mutant growth inhibition, hits give high values
Procedure, shortened: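 Vehicle-treated cultures served as the reference for growth inhibition of compound-exposed yeast bearing a DNA repair mutation.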

[2] = NCI Yeast Anticancer Drug Screen. Data for the wt1 strain (AID 149);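 note: 0% = growth of vehicle-treated wt1 cultures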; settings: S. cerevisiae wt1 strain (SPY 50644) growth inhibition, hits give high values
Procedure, shortened: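 wt1 yeast, compound-treated; % growth inhibition vs vehicle control.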

[3] = NCI Yeast Anticancer Drug Screen. Data for the rad50EPP+ strain (AID 151);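 note: 0% = growth of vehicle-treated control cultures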; settings: S. cerevisiae rad50 mutant strain, hits give high values
Procedure, shortened: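 In this screen, rad50EPP+ yeast were exposed to compounds. Growth inhibition was scored against vehicle-treated controls.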

[4] = NCI Yeast Anticancer Drug Screen. Data for the mgt1 strain (AID 153); settings: S. cerevisiae mgt1 mutant growth inhibition, hits give high values
Procedure, shortened: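 mgt1 strain exposed; growth vs vehicle control recorded as inhibition.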

[5] = NCI Yeast Anticancer Drug Screen. Data for the rad50 strain (AID 155);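 note: 0% = growth of vehicle-only cultures of the same strain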; settings: S. cerevisiae rad50 strain growth inhibition, hits give high values
Procedure, shortened: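 Genetically altered yeast (DNA repair pathway); compound treatment; growth inhibition vs vehicle ctrl.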

[6] = NCI Yeast Anticancer Drug Screen. Data for the mec2-1 strain (AID 157); settings: S. cerevisiae mec2-1 strain, hits give high values
Procedure, shortened: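 Vehicle-treated cultures served as reference for growth inhibition of compound-exposed mec2-1 yeast.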

[7] = NCI Yeast Anticancer Drug Screen. Data for the rad14 strain (AID 159);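 note: 0% = growth of vehicle-treated control cultures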; settings: S. cerevisiae rad14 strain growth inhibition, hits give high values
Procedure, shortened: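 Test compounds were applied to a repair-deficient yeast strain. Its growth was then compared with that of cultures given vehicle alone, and inhibition was expressed relative to those controls.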

[8] = NCI Yeast Anticancer Drug Screen. Data for the sgs1 mgt1 strain (AID 161);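 note: 0% = growth of cultures given vehicle only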; settings: S. cerevisiae sgs1 mgt1 strain, hits give high values
Procedure, shortened: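 Test agents were incubated with a DNA-repair-mutant yeast strain. Growth was then read and compared against vehicle-treated controls.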

[9] = NCI Yeast Anticancer Drug Screen. Data for the CLN2oe strain (AID 163);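 note: 0% = growth of vehicle-only control cultures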; settings: S. cerevisiae CLN2oe strain, hits give high values
Procedure, shortened: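 Inhibition relative to vehicle-treated yeast is reported. Cells: strain with genetic alteration in cell-cycle control, grown with compound.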

[10] = NCI Yeast Anticancer Drug Screen. Data for the cln2 rad14 strain (AID 165);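 note: 0% = growth equal to vehicle treated cultures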; settings: S. cerevisiae cln2 rad14 strain, hits give high values
Procedure, shortened: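 Each compound was tested on cln2 rad14 yeast. Inhibition of growth was calculated against vehicle-exposed controls.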

[11] = NCI Yeast Anticancer Drug Screen. Data for the bub3 strain (AID 167); settings: S. cerevisiae bub3 mutant strain, hits give high values
Procedure, shortened: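 Yeast carrying a defined mutation is treated with each compound, and growth is compared with that of vehicle-exposed cells to give inhibition.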

[12] = NCI Yeast Anticancer Drug Screen. Data for the wt2 strain (AID 169);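 note: 0% = growth of vehicle-treated yeast cultures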; settings: S. cerevisiae wt2 strain growth inhibition, hits give high values
Procedure, shortened: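 Inhibition of yeast growth was determined after compound treatment, normalised to controls receiving only vehicle.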

[13] = NCI Yeast Anticancer Drug Screen. Data for the mlh1 strain (AID 171);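 note: 0% = growth of vehicle-treated control cultures of the same strain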; settings: S. cerevisiae mlh1 strain growth inhibition, hits give high values
Procedure, shortened: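 Vehicle-normalised growth inhibition of a repair- or checkpoint-altered yeast strain following compound treatment.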

[14] = NCI Yeast Anticancer Drug Screen. Data for the sgs1 strain (AID 173);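 note: 0% = growth of vehicle-only control cultures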; settings: S. cerevisiae sgs1 mutant, hits give high values
Procedure, shortened: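 Screen format: yeast with repair or checkpoint alterations, compound exposure, growth read relative to vehicle.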

[15] = NCI Yeast Anticancer Drug Screen. Data for the mlh1 rad18 strain (AID 175); settings: S. cerevisiae mlh1 rad18 strain growth inhibition, hits give high values
Procedure, shortened: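 Vehicle-treated cultures served as the reference for growth inhibition in a yeast strain carrying DNA damage repair alterations exposed to each compound.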

[16] = NCI Yeast Anticancer Drug Screen. Data for the rad18 strain (AID 177); settings: S. cerevisiae rad18 mutant growth inhibition, hits give high values
Procedure, shortened: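 Test articles were incubated with altered yeast defective in DNA damage repair. Results are given as inhibition of growth versus vehicle.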

[17] = at 5.0 µM (retest, dose inferred, filed as 0.5)
[18] = at 50.0 µM (retest, dose inferred, filed as 5.0)

Measured: growth inhibition

O=C1C(=C2CCCC2)CCC1CN1CCCCC1 (stereo unspecified)
active: [1]; at 100.0 µM 96% | [2]; at 100.0 µM 89% | [3]; at 33.0 µM 80% | [3]; at 100.0 µM 94% | [4]; at 100.0 µM 95% | [5]; at 50.0 µM 76.3% | [5]; at 100.0 µM 95% | [6]; at 33.0 µM 70% | [6]; at 100.0 µM 96% | [7]; at 100.0 µM 94% | [9]; at 100.0 µM 91% | [11]; at 33.0 µM 81% | [11]; [18] 80% | [11]; at 100.0 µM 97% | [12]; at 100.0 µM 93% | [13]; at 33.0 µM 84% | [13]; at 100.0 µM 97% | [14]; at 33.0 µM 87% | [14]; at 100.0 µM 97% | [15]; [18] 83% | [16]; at 33.0 µM 81% | [16]; at 100.0 µM 94%
inactive: [1]; at 1.2 µM 3% | [1]; at 3.7 µM 16% | [1]; at 11.0 µM 20% | [1]; at 33.0 µM 64% | [2]; at 1.2 µM 6% | [2]; at 3.7 µM 12% | [2]; at 11.0 µM 27% | [2]; at 33.0 µM 30% | [3]; at 1.2 µM 28% | [3]; at 3.7 µM 36% | [3]; at 11.0 µM 48% | [4]; at 1.2 µM -10% | [4]; at 3.7 µM 5% | [4]; at 11.0 µM 13% | [4]; at 33.0 µM 54% | [5]; at 1.2 µM 2% | [5]; at 3.7 µM 8% | [5]; [17] -3% | [5]; at 11.0 µM 9% | [5]; at 33.0 µM 60% | [5]; [18] 57% | [6]; at 1.2 µM -7% | [6]; at 3.7 µM -12% | [6]; [17] 6% | [6]; at 11.0 µM 9% | [6]; [18] 60% | [6]; at 50.0 µM 68.7% | [7]; at 1.2 µM 10% | [7]; at 3.7 µM 10% | [7]; at 11.0 µM 29% | [7]; at 33.0 µM 57% | [8]; [17] 9% | [8]; [18] 57% | [8]; at 50.0 µM 58.9% | [9]; at 1.2 µM -16% | [9]; at 3.7 µM 11% | [9]; at 11.0 µM -1% | [9]; at 33.0 µM 40% | [10]; [17] 4% | [10]; [18] 14% | [10]; at 50.0 µM 43.5% | [11]; at 1.2 µM 8% | [11]; at 3.7 µM 10% | [11]; [17] -21% | [11]; at 11.0 µM 18% | [11]; at 50.0 µM 55.6% | [12]; at 1.2 µM -17% | [12]; at 3.7 µM 2% | [12]; at 11.0 µM 11% | [12]; at 33.0 µM 68% | [13]; at 1.2 µM 0% | [13]; at 3.7 µM 0% | [13]; at 11.0 µM 13% | [14]; at 1.2 µM 34% | [14]; at 3.7 µM 30% | [14]; at 11.0 µM 63% | [15]; [17] -29% | [15]; at 50.0 µM 63.5% | [16]; at 1.2 µM 8% | [16]; at 3.7 µM 6% | [16]; at 11.0 µM 27%

OB(O)c1ccccc1C#Cc1ccccc1
inactive: [1]; at 1.2 µM 3% | [1]; at 3.7 µM 4% | [1]; at 11.0 µM 8% | [1]; at 33.0 µM 21% | [1]; at 100.0 µM 27% | [2]; at 1.2 µM -2% | [2]; at 3.7 µM -2% | [2]; at 11.0 µM 2% | [2]; at 33.0 µM 8% | [2]; at 100.0 µM 15% | [3]; at 1.2 µM -1% | [3]; at 3.7 µM 3% | [3]; at 11.0 µM 12% | [3]; at 33.0 µM 33% | [3]; at 100.0 µM 34% | [4]; at 1.2 µM 1% | [4]; at 3.7 µM 3% | [4]; at 11.0 µM 8% | [4]; at 33.0 µM 14% | [4]; at 100.0 µM 18% | [5]; at 1.2 µM 5% | [5]; at 3.7 µM 13% | [5]; [17] -14% | [5]; at 11.0 µM 20% | [5]; at 33.0 µM 29% | [5]; [18] 21% | [5]; at 100.0 µM 43% | [6]; at 1.2 µM -1% | [6]; at 3.7 µM 6% | [6]; [17] -5% | [6]; at 11.0 µM 12% | [6]; at 33.0 µM 21% | [6]; [18] 1% | [6]; at 50.0 µM 64.5% | [6]; at 100.0 µM 28% | [7]; at 1.2 µM 2% | [7]; at 3.7 µM 2% | [7]; at 11.0 µM 12% | [7]; at 33.0 µM 27% | [7]; at 100.0 µM 37% | [8]; [17] -16% | [8]; [18] 22% | [9]; at 1.2 µM 7% | [9]; at 3.7 µM 9% | [9]; at 11.0 µM 23% | [9]; at 33.0 µM 43% | [9]; at 100.0 µM 40% | [10]; [17] -12% | [10]; [18] 13% | [10]; at 50.0 µM 55.8% | [11]; at 1.2 µM 8% | [11]; at 3.7 µM 2% | [11]; [17] -20% | [11]; at 11.0 µM 21% | [11]; at 33.0 µM 34% | [11]; [18] 43% | [11]; at 100.0 µM 46% | [12]; at 1.2 µM -2% | [12]; at 3.7 µM -1% | [12]; at 11.0 µM 7% | [12]; at 33.0 µM 23% | [12]; at 100.0 µM 24% | [13]; at 1.2 µM -2% | [13]; at 3.7 µM 6% | [13]; at 11.0 µM 4% | [13]; at 33.0 µM 14% | [13]; at 100.0 µM 14% | [14]; at 1.2 µM -1% | [14]; at 3.7 µM -1% | [14]; at 11.0 µM 8% | [14]; at 33.0 µM 19% | [14]; at 100.0 µM 31% | [15]; [17] 13% | [15]; [18] 68% | [16]; at 1.2 µM 1% | [16]; at 3.7 µM 2% | [16]; at 11.0 µM 13% | [16]; at 33.0 µM 41% | [16]; at 100.0 µM 54%
active: [5]; at 50.0 µM 96.3% | [8]; at 50.0 µM 76.8% | [11]; at 50.0 µM 76.8% | [15]; at 50.0 µM 75.8%

Source: PubChem BioAssay (NCI)
